# Experimental data: the supplement of paper PMC8728848
# Many of the other results were omitted from the sample, so the strongest signals are more common in it than they were.
# B1: CD72 ectodomain (Homo sapiens), P21854 (protein)
# chain: RYLQVSQQLQQTNRVLEVTNSSLRQQLRLKITQLGQSAEDLQGSRRELAQSQEALQVEQRAHQAAEGQLQACQADRQKTKETLQSEEQQRRALEQKLSNMENRLKPFFTCGSADTCCPSGWIMHQKSCFYISLTSKNWQESQKQCETLSSKLATFSEIYPQSHSYYFLNSLLPNGGSGNSYWTGLSSNKDWKLTDDTQRTRTYAQSSKCNKVHKTWSWWTLESESCRSSLPYICEMTAFRFPD
# Columns and labels:
# Assay in all cases: glycan array binding signal (z-score within array); higher = stronger binding
# Settings in all cases: glycan notation: IUPAC condensed, linker removed
# [1] = biological target: Fuc(a1-2)Gal(b1-3)GalNAc(b1-3)Gal(a1-4)Gal(b1-4)Glc
# Method in brief: (§1)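 The binding signal is a Z-score computed within each array. Data were drawn from 3228 arrays in the Consortium for Functional Glycomics database, restricted to those with a known protein sequence. Scores were averaged over arrays of the same protein sequence at different concentrations or buffers, and over linkers, and negative values can be taken as non-binding.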
# [2] = biological target: Fuc(a1-2)Gal(b1-3)GalNAc(b1-4)[Neu5Ac(a2-3)]Gal(b1-4)Glc
# Method in brief: as §1
# Fuc(a1-2)Gal(b1-3)GlcNAc = biological target: Fuc(a1-2)Gal(b1-3)GlcNAc
# Method in brief: as §1
# [3] = biological target: Fuc(a1-2)Gal(b1-3)[Fuc(a1-4)]GlcNAc(b1-3)[Fuc(a1-3)[Gal(b1-4)]GlcNAc(b1-6)]Gal(b1-4)Glc
# Method in brief: as §1
# [4] = biological target: Fuc(a1-2)Gal(b1-4)GlcNAc(b1-3)GalNAc
# Method in brief: as §1
# [5] = biological target: Fuc(a1-2)Gal(b1-4)[Fuc(a1-3)]GlcNAc(b1-3)GalNAc
# Method in brief: as §1
# [6] = biological target: Fuc(a1-2)[Gal(a1-3)]Gal(b1-3)GlcNAc(b1-2)Man(a1-3)[Fuc(a1-2)[Gal(a1-3)]Gal(b1-3)GlcNAc(b1-2)Man(a1-6)]Man(b1-4)GlcNAc(b1-4)[Fuc(a1-6)]GlcNAc
# Method in brief: as §1
# [7] = biological target: Fuc(a1-2)[Gal(a1-3)]Gal(b1-4)Glc
# Method in brief: as §1
# [8] = biological target: Fuc(a1-2)[GalNAc(a1-3)]Gal(b1-4)GlcNAc(b1-2)Man(a1-3)[Fuc(a1-2)[GalNAc(a1-3)]Gal(b1-4)GlcNAc(b1-2)Man(a1-6)]Man(b1-4)GlcNAc(b1-4)[Fuc(a1-6)]GlcNAc
# Method in brief: as §1
# [9] = biological target: Fuc(a1-3)[Gal(b1-4)]GlcNAc(b1-2)Man(a1-3)[Fuc(a1-3)[Gal(b1-4)]GlcNAc(b1-2)Man(a1-6)]Man(b1-4)GlcNAc(b1-4)[Fuc(a1-6)]GlcNAc
# Method in brief: as §1
# Gal(a1-2)Gal = biological target: Gal(a1-2)Gal
# Method in brief: as §1
# [10] = biological target: Gal(a1-3)Gal(b1-4)GlcNAc(b1-3)GalNAc
# Method in brief: as §1
# [11] = biological target: Gal(a1-3)Gal(b1-4)[Fuc(a1-3)]GlcNAc
# Method in brief: as §1
# [12] = biological target: Gal(a1-4)Gal(b1-4)GlcNAc(b1-2)Man(a1-3)[Gal(a1-4)Gal(b1-4)GlcNAc(b1-2)Man(a1-6)]Man(b1-4)GlcNAc(b1-4)GlcNAc
# Method in brief: as §1
# [13] = biological target: Gal(b1-3)GalNAc(b1-4)[Neu5Ac(a2-3)]Gal(b1-4)Glc
# Method in brief: as §1
# [14] = biological target: Gal(b1-3)GlcNAc(b1-2)Man(a1-3)[Gal(b1-3)GlcNAc(b1-2)Man(a1-6)]Man(b1-4)GlcNAc(b1-4)GlcNAc
# Method in brief: as §1
# [15] = biological target: Gal(b1-3)GlcNAc(b1-3)Gal(b1-3)GlcNAc
# Method in brief: as §1
# [16] = biological target: Gal(b1-3)GlcNAc(b1-3)Gal(b1-4)[Fuc(a1-3)]GlcNAc(b1-6)[Gal(b1-3)GlcNAc(b1-3)]Gal(b1-4)Glc
# Method in brief: as §1
# Gal(b1-4)GlcNAc(b1-2)Man = biological target: Gal(b1-4)GlcNAc(b1-2)Man
# Method in brief: as §1
# [17] = biological target: Gal(b1-4)GlcNAc(b1-2)[Gal(b1-4)GlcNAc(b1-4)]Man(a1-3)[Gal(b1-4)GlcNAc(b1-2)[Gal(b1-4)GlcNAc(b1-6)]Man(a1-6)]Man(b1-4)GlcNAc(b1-4)GlcNAc
# Method in brief: as §1
# [18] = biological target: Gal(b1-4)GlcNAc(b1-3)Gal(b1-3)GlcNAc
# Method in brief: as §1
# [19] = biological target: Gal(b1-4)GlcNAc(b1-3)Gal(b1-4)[Fuc(a1-3)GlcNAc(b1-6)]Gal(b1-4)Glc
# Method in brief: as §1
# Gal6S(b1-4)Glc = biological target: Gal6S(b1-4)Glc
# Method in brief: as §1
# GalNAc(b1-6)GalNAc = biological target: GalNAc(b1-6)GalNAc
# Method in brief: as §1
# GlcA(b1-3)Gal = biological target: GlcA(b1-3)Gal
# Method in brief: as §1
# [20] = biological target: GlcNAc(a1-4)Gal(b1-3)GlcNAc
# Method in brief: as §1
# [21] = biological target: GlcNAc(a1-4)Gal(b1-4)GlcNAc(b1-3)Gal(b1-4)Glc
# Method in brief: as §1
# [22] = biological target: GlcNAc(a1-4)Gal(b1-4)GlcNAc(b1-3)Gal(b1-4)GlcNAc
# Method in brief: as §1
# [23] = biological target: GlcNAc(a1-6)Gal(b1-4)GlcNAc
# Method in brief: as §1
# [24] = biological target: GlcNAc(b1-2)Man(a1-3)[GlcNAc(b1-2)Man(a1-6)]Man(b1-4)GlcNAc(b1-4)[Fuc(a1-6)]GlcNAc
# Method in brief: as §1
# [25] = biological target: GlcNAc(b1-4)GlcNAc(b1-4)GlcNAc
# Method in brief: as §1
# Kdn(a2-3)Gal(b1-4)GlcNAc = biological target: Kdn(a2-3)Gal(b1-4)GlcNAc
# Method in brief: as §1
# [26] = biological target: Man(a1-2)Man(a1-6)[Man(a1-3)]Man(a1-6)[Man(a1-2)Man(a1-2)Man(a1-3)]Man
# Method in brief: as §1
# [27] = biological target: Man(a1-3)[Man(a1-6)]Man(a1-6)[Man(a1-3)]Man(b1-4)GlcNAc(b1-4)GlcNAc
# Method in brief: as §1
# Man(a1-6)Man = biological target: Man(a1-6)Man
# Method in brief: as §1
# Man(b1-4)GlcNAc = biological target: Man(b1-4)GlcNAc
# Method in brief: as §1
# [28] = biological target: Neu5Ac(a2-3)Gal(b1-3)GalNAc(b1-4)[Neu5Ac(a2-3)]Gal(b1-4)Glc
# Method in brief: as §1
# [29] = biological target: Neu5Ac(a2-3)Gal(b1-4)GlcNAc(b1-2)Man(a1-3)[Neu5Ac(a2-6)Gal(b1-4)GlcNAc(b1-2)Man(a1-6)]Man(b1-4)GlcNAc(b1-4)GlcNAc
# Method in brief: as §1
# [30] = biological target: Neu5Ac(a2-3)Gal(b1-4)GlcNAc(b1-3)Gal(b1-3)GlcNAc
# Method in brief: as §1
# [31] = biological target: Neu5Ac(a2-3)Gal(b1-4)[Fuc(a1-3)]GlcNAc(b1-3)Gal(b1-4)[Fuc(a1-3)]GlcNAc(b1-3)Gal(b1-4)[Fuc(a1-3)]GlcNAc
# Method in brief: as §1
# [32] = biological target: Neu5Ac(a2-6)Gal(b1-4)GlcNAc(b1-3)Gal(b1-4)GlcNAc(b1-3)Gal(b1-4)GlcNAc
# Method in brief: as §1
binder,measurement,setting,value
B1,glycan array binding signal (z-score),[1],-0.867
same,glycan array binding signal (z-score),[2],0.01
same,glycan array binding signal (z-score),Fuc(a1-2)Gal(b1-3)GlcNAc,1.12
same,glycan array binding signal (z-score),[3],-0.186
same,glycan array binding signal (z-score),[4],1.08
same,glycan array binding signal (z-score),[5],5.72
same,glycan array binding signal (z-score),[6],2.7
same,glycan array binding signal (z-score),[7],0.3
same,glycan array binding signal (z-score),[8],0.886
same,glycan array binding signal (z-score),[9],0.575
same,glycan array binding signal (z-score),Gal(a1-2)Gal,0.56
same,glycan array binding signal (z-score),[10],-1.69
same,glycan array binding signal (z-score),[11],1.45
same,glycan array binding signal (z-score),[12],0.8
same,glycan array binding signal (z-score),[13],1.16
same,glycan array binding signal (z-score),[14],1.6
same,glycan array binding signal (z-score),[15],-0.958
same,glycan array binding signal (z-score),[16],2.26
same,glycan array binding signal (z-score),Gal(b1-4)GlcNAc(b1-2)Man,0.51
same,glycan array binding signal (z-score),[17],-0.561
same,glycan array binding signal (z-score),[18],-0.795
same,glycan array binding signal (z-score),[19],-0.359
same,glycan array binding signal (z-score),Gal6S(b1-4)Glc,-0.925
same,glycan array binding signal (z-score),GalNAc(b1-6)GalNAc,-0.435
same,glycan array binding signal (z-score),GlcA(b1-3)Gal,2.21
same,glycan array binding signal (z-score),[20],-1.11
same,glycan array binding signal (z-score),[21],0.006
same,glycan array binding signal (z-score),[22],4.25
same,glycan array binding signal (z-score),[23],4.24
same,glycan array binding signal (z-score),[24],2.59
same,glycan array binding signal (z-score),[25],0.82
same,glycan array binding signal (z-score),Kdn(a2-3)Gal(b1-4)GlcNAc,0.726
same,glycan array binding signal (z-score),[26],-0.32
same,glycan array binding signal (z-score),[27],0.977
same,glycan array binding signal (z-score),Man(a1-6)Man,-0.096
same,glycan array binding signal (z-score),Man(b1-4)GlcNAc,2.32
same,glycan array binding signal (z-score),[28],-0.087
same,glycan array binding signal (z-score),[29],0.127
same,glycan array binding signal (z-score),[30],1.03
same,glycan array binding signal (z-score),[31],1.73
same,glycan array binding signal (z-score),[32],0.371
